According to PubChem BioAssay AID588350 (The Scripps Research Institute Molecular Screening Center, 2011):
In all, about 1,900 compounds went through this assay and about 1,200 (63%) were called active.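 Rule for the calls: active = mean activation above the mean of solvent-only control wells plus 3 SD (cut at about 22% in these data); inactive = the rest.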 The set was probably picked from earlier hits. The entries come from a sample that favours actives as a whole.

Assay: frataxin GAA30 reporter activation – cell-based, luminescence, HEK293, lucGAA30, triplicate, counter-screen for GAA850 frataxin promoter activator project, confirmation (AID 588350);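 note: counterscreen of GAA850 promoter hits where activity marks nonselective or luminescence artifacts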
Conditions: HEK293 lucGAA30 FXN promoter luciferase, 24 h; at 6 µM; hits give high values
In the case of `CC(C)(C)c1ccc(OC(=O)N2CCCCC2)cc1`, the activation is reported as 101% (active).
